# Shiga inhibitor – inhibitors of Shiga toxin in Vero cells | Vero cells, Shiga toxin protein synthesis inhibition reporter | inhibition, % at 38.7 µM | actives 9.2% (n = 290,000) | AID 2315; in the data active means inhibition mostly above about 28%, no sharp cut-off; inactive means mostly below about 43%; further: 0% is about no effect
# CHX counter – affects cycloheximide protein synthesis inhibition readout, counter-screen; cell reporter, cycloheximide protein synthesis inhibition counterscreen; max response, %; actives 12% (n = 300,000); in the data active means max response mostly above about 13%, no sharp cut-off; inactive means mostly below about 14%; further: read at 38.3 µM for the half of the compounds with a filed dose; 0% is about no effect
# Pf growth 96h – inhibits malaria parasite growth, 96 h | P. falciparum luciferase reporter growth, 96 h | Potency, µM (doses to about 28.7 µM), for the others: at the top dose activity change, negative = inhibition, hits mostly inhibitors | actives 6.9% (n = 320,000) | AID 504834; further: potency means the concentration at half of the fitted maximal effect; on the % scale 0 is the no-effect control and ±100 the full control effect
#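 Infected RBCs, 2% Hct / 0.05% parasitemia final; luciferase-reporter P. falciparum; cpd 96 h, 37 C, 5% CO2; luciferase detection reagent; luminescence.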
# Pf growth 48h – inhibits P. falciparum growth in the first generation, 48 h; actives 5.9% (n = 310,000); Potency, µM (top dose mostly 28.7 µM), inactives show at the highest dose activity change, negative = inhibition, most hits filed as inhibitors; P. falciparum luciferase growth in erythrocytes, 48 h; further: potency means the concentration at half of the fitted maximal effect; on the % scale 0 is the no-effect control and ±100 the full control effect
#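 Compounds are pin-transferred into medium, infected erythrocytes (2% hematocrit, 0.1% parasitemia final) are added, and plates sit one parasite generation at 37 C in 5% CO2. Detection reagent is then added and luminescence measured.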
# NS1 inh – inhibitors of influenza NS1 protein function; actives 0.4% (n = 270,000); AID 2326; Potency, µM (titrated, usually from 46.1 µM), for inactives: at the highest dose activity, positive = more growth; calls by dose curve; further: potency means the concentration at half of the fitted maximal effect; actives are rising curves; nearly all actives have a fitted effect of over 50% in size
#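 In this qHTS, NS1 from influenza A is expressed in budding yeast, where it slows growth. Cells are switched from glucose to 2% galactose medium (pH 6.0, -URA), treated with compound, and growth recovery is read at OD600.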
# Starred values were filed as active, the others as inactive; ? = inconclusive; nt = no result shown; [ ] = dose if it differs, or a comment. Hits are enriched below; roughly 21% of the tested compounds scored in any of these assays. Unless noted, the call rests on the fitted dose curve; in most records, active means well fitted inhibition curve with a large enough effect; inconclusive means small, poorly fitted or top-dose-only effect, or another doubt; inactive means no such curve, though single readings can be large or run the other way.
SMILES,Shiga inhibitor,CHX counter,Pf growth 96h,Pf growth 48h,NS1 inh
O=c1c2ccccc2nc2c3ccccc3cnn12,78*,40*,96%,78%,nt
O=C(Cc1ccc(Cl)cc1)c1c[nH]c(C(=O)NCCCN2CCOCC2)c1,1,-4,-7%,?,nt
COc1ccc(CCC(C)N2CCC(Oc3ccc(C(=O)N4CCCC4)cc3)CC2)cc1 (stereo unspecified),-31,8,?,12µM*,?
CC1CCCC(C)N1C(=O)c1cc(-c2ccco2)on1 (stereo unspecified),47*,8,57%,14%,-10%
CC(n1cnnn1)C12CC3CC(CC(C3)C1)C2 (stereo unspecified),-14,0,1.7µM*,?,0%
CCNC(=O)NC(=O)CSc1nc2ccccc2n1CCOC,-13,-4,?,9%,3%
COc1ccccc1C1CCN(C(=O)c2cccc([N+](=O)[O-])c2)CC1,-5,-2,-22%,-6%,-7%
CCOc1ccc(C(=O)Nc2cc3c(cc2N2CCCC2)n(CC)c(=O)n3CC)cc1OCC,-11,-3,12µM*,?,-4%
COc1cccc(N=Nc2ccc(O)c3ncccc23)c1,89*,13*,?,?,-115%
Nc1c(C(=O)CSc2nnc(COc3ccc(Cl)cc3)o2)c(=O)[nH]c(=O)n1C1CC1,nt,nt,10µM*,?,nt
Cc1ccc(NC(=O)C2Cc3ccccc3CN2C(=O)c2ccccc2)cc1Cl (stereo unspecified),3,18*,?,3%,10%
CN1CCS/C1=C/C=C1/SC(=S)N(Cc2ccccc2)C1=O,13,26*,-9%,?,25%
CCCc1nc2ccc(NC(=O)c3ccco3)cc2c(=O)n1Cc1ccccc1Cl,0,1,0%,2.3µM*,15%
CCCCC(C(=O)O)C(C)CC(=O)Nc1nccs1 (stereo unspecified),2,-2,0%,31%,10%
O=C(Nc1ccc(Oc2cccnc2)cc1)c1ccc([N+](=O)[O-])cc1,-2,9,-2%,?,nt
O=C(CN1CCN(S(=O)(=O)c2ccc(Br)cc2)CC1)c1ccc(O)c(O)c1,-5,5,?,?,11%
CSc1nnc(-c2cc3ccccc3cc2O)n1C,2,0,nt,2.1µM*,-12%
Cc1cc(NC(=O)CSc2nnc(-c3ccc4c(c3)OCCO4)o2)no1,121*,22*,-14%,23%,-4%
Cc1ccccc1OCCCn1c(CCNC(=O)C2CCCCC2)nc2ccccc21,29,7,nt,nt,nt
C(=Nc1cccc2c(N=Cc3ccco3)cccc12)c1ccco1,47*,17,-23%,2%,nt
CC(C)(C)C(=O)NC(=S)Nc1ccc(Cl)c(C(=O)O)c1,26,7,-15%[5.75 µM],21%[5.75 µM],nt
O=C(Nc1cccc(Cl)c1)c1ccc2ncsc2c1,90*,44*,92%,56%,-84%
Cc1cccc(N/N=C/c2ccc(C)s2)c1,80*,40*,?,?,-6%
N#Cc1c(-c2ccco2)c2c([nH]c1=S)CCCC2,-4,2,10µM*,-10%,?
COc1ccc(CCNC(=O)CCSc2nc(-c3ccco3)cc(C(F)(F)F)n2)cc1OC,18,6,?,9.3µM*,-9%
SMILES,Shiga inhibitor,CHX counter,Pf growth 96h,Pf growth 48h,NS1 inh
Cn1c(SCc2cccc([N+](=O)[O-])c2)nc2c(c1=O)SCC2,-4,-4,3.7µM*,?,nt
COC(=O)c1ccc(N(C(=O)c2ccco2)C(C(=O)NC2CCCC2)c2ccco2)cc1 (stereo unspecified),12,12,14%,?,-1%
C=CCn1c(=O)c2ccccc2n2c(SCc3nnc(-c4ccccc4Br)o3)nnc12,-6,1,?,?,0%
Cc1cc(C)c(OCC(=O)NCC(c2ccco2)N2CCCCC2)c(C)c1 (stereo unspecified),nt,nt,12µM*,13µM*,nt
O=C(NCc1ccccn1)C(=O)N/N=C/c1ccc2c(c1)OCO2,50*,16,4.7µM*,20%,3%
CCOc1ccc(S(=O)(=O)N2CCCCC2)cc1NC(=O)C1CSC2(C)CCC(=O)N12 (stereo unspecified),nt,nt,?,1µM*,nt
Cc1ccc(S(=O)(=O)N2CCN(c3nc4ccccc4nc3-n3nc(C)cc3C)CC2)cc1,-22,8,17%,10µM*,-68%
NC(=O)c1nsc(C(=O)N(Cc2cccnc2)C(C(=O)NC2CCCC2)c2ccc(F)cc2)c1N (stereo unspecified),-5,-5,12%,?,-1%
COCC(=O)Nc1cc(C(=O)Nc2ccccc2)ccc1Cl,107*,36*,191%,65%,-34%
CCOC(CN1CCN(CC(C)C(=O)c2ccccc2)CC1)c1ccccc1 (stereo unspecified),nt,nt,?,-7%,nt
Cc1ccccc1CC(=O)Nc1ccc2c(c1)CCC2,9,13,0%,5%,-8%
COc1ccc(/C=C/C(=O)N2CCNC(=O)C2)c(OC)c1,27,14*,64%,37%,6%
CCOC(=O)Nc1ccc2c(c1)N(C(=O)CN(CC)CC)c1ccccc1CC2,-5,-3,?,?,3%
CCc1ccc(NC(=O)c2nc(S(=O)(=O)Cc3ccccc3)ncc2Cl)cc1,-10,-8,?,42%,-21%
CC(C)CC(C(=O)O)C(C)CC(=O)Nc1ccn(-c2ccccc2)n1 (stereo unspecified),2,-5,-25%,11%,14%
COC(=O)CC1C(=O)NCCN1C(=O)c1c(F)cccc1F (stereo unspecified),-13,-8,39%,0%,14%
Cc1ccccc1N(CC(=O)NCCc1ccccc1)C(=O)c1ccc(N2CCCC2)nc1,-21,-3,?,10µM*,-34%
Cc1cccnc1NC1OC(=O)c2ccccc21 (stereo unspecified),-24,1,nt,12%,5%
O=C(NCCCCCCNC(=O)OC1CCS(=O)(=O)C1)OC1CCS(=O)(=O)C1 (stereo unspecified),8,-4,27%,nt,-2%
Cc1cc(=O)[nH]c(SCC(=O)Nc2nc(-c3ccccc3)cs2)n1,19,-3,?,23%,5%
Cc1ccc(NC(=O)CN2C(=O)C3CCCCN3C(=O)c3ccccc32)cc1 (stereo unspecified),-11,-3,228%,-19%,4%
COc1ccc2nc(NC(=O)CSCC(=O)Nc3cc(C)on3)sc2c1,nt,nt,52%,57%,nt
COc1ccc(-c2cc(C(=O)Nc3c(C)nn(Cc4ccccc4)c3C)no2)cc1,-16,-1,4.7µM*,nt,-1%
COc1ccc(-n2c(Cc3cccn3C)nnc2SCC(=O)Nc2cc(Cl)ccc2OC)cc1,-1,-2,?,10µM*,-4%
NS(=O)(=O)c1ccc(NNC(=O)c2ccc(F)cc2F)cc1,18,-2,17%,15%,-2%
Cc1ccc(CCN2CC(C(=O)NCCN3CCOCC3)CC2=O)cc1 (stereo unspecified),-9,-5,12µM*,13%,1%
Cc1cc(C)n(CC(=O)N/N=C/c2cccs2)n1,79*,40*,6%,-15%,24%
COc1ccc2c(c1OC)C(=O)N1C2SC(C)(C)[C@H]1C(=O)NCC(C)C (stereo partly specified),-12,1,-22%,?,3%
COc1ccccc1OCC(=O)NNC(=O)C1CCN(c2ncnc3sc(C)c(C)c23)CC1,nt,nt,20%,?,nt
